Screening data as filed in PubChem BioAssay.
OPRM1-OPRD1 ag: agonists of human mu-delta opioid receptor heterodimerization | P35372+P41143 | cells, OPRM1-OPRD1 heterodimerization, luminescence | activation, % at 9.3 µM | 340,000 compounds, 0.3% hits; in the data active means activation above about 18%;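 further: 0% = vehicle-treated cells and 100% = reference agonist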
HTR2A ag: mouse HTR2A agonism via beta-arrestin recruitment | P35363 | CHO-K1 mHTR2A beta-arrestin complementation, luminescence; percent of 30 µM serotonin response | activation, % at 7.6 µM | 360,000 compounds, 0.66% hits;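 active means activation above a run cutoff, the mean activation of all tested compounds plus 3 SD, cut at about 14% in these data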;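 further: 0% = plate median of compound wells and 100% = 30 µM serotonin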
sPLA2-III inh: Blocks human group III sPLA2 activity | 370,000 compounds, 0.56% hits | inhibition, % at 12.2 µM | QFRET BODIPY PC-A2 liposome hydrolysis, fluorescence | Q9NZ20;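 active means inhibition above mean plus 3 SD of compounds lying within the high and low control bounds, cut at about 19% in these data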;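 further: 0% = median of test compound wells and 100% = no enzyme DMSO wells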
HTR5A inv ag: inverse agonist of human HTR5A in OPRM1-OPRD1 counter-screen. 340,000 compounds, 0.083% hits. P47898. AID 504634. HTR5A cell line, luminescence, inverse agonism. inhibition, % at 9.3 µM; in the data active means inhibition mostly above about 23%, no sharp cut-off; inactive means mostly below about 18%;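 further: 0% = cells with DMSO and 100% = no-cell wells with DMSO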
Target sequence (P47898 whole entry, looked up): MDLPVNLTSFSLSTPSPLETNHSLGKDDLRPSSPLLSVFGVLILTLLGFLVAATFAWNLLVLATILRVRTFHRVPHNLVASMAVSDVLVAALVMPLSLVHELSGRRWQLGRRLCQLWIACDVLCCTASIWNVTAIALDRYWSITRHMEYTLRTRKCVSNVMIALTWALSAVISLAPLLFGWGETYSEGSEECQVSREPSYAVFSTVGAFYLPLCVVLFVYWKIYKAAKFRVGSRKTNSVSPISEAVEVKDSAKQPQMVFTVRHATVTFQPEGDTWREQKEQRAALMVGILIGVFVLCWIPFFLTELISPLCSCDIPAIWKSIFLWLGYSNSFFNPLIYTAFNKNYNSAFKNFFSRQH
OPRM1-OPRD1 inv: mu-delta opioid heterodimer inverse agonism; P35372+P41143; cell-based MOR-DOR heterodimer luminescence; inhibition, % at 9.3 µM; 340,000 compounds, 0.21% hits; in the data active means inhibition above about 22%, passing the limit was not always enough;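 further: 0% = cells with DMSO and 100% = wells without cells with DMSO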
HTR5A ag ctr: activates human HTR5A in OPRM1-OPRD1 agonist counter-screen; HTR5A agonist assay, luminescence, cell-based; activation, % at 9.3 µM; 340,000 compounds, 0.61% hits; AID 504692; in the data active means activation mostly above about 9.5%, no sharp cut-off; inactive means mostly below about 7.6%;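 further: 0% = cells with vehicle only and 100% = reference agonist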
OPRM1 ag: counter-screen for mouse HTR2A agonists: human mu opioid receptor agonists. shares compounds with HTR2A ag. U2OS OPRM1 beta-arrestin PathHunter, luminescence; DMSO 0%, DAMGO 9.3 µM 100%. activation, % at 9.3 µM. 2,300 compounds, 5.3% hits. AID 624380;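 active means mean activation above the mean of DMSO-only wells plus 3 SD, cut at about 0.5% in these data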
m5-HT2A ag conf: mouse HTR2A agonism confirmed; activation, % at 7.6 µM; shares compounds with HTR2A ag; 2,300 compounds, 19% hits; CHO-K1 PathHunter beta-arrestin recruitment, luminescence; DMSO 0%, 30 µM serotonin 100%; AID 624381;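 active means mean activation across triplicates above the hit threshold derived in the original primary screen, cut at about 15% in these data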
Starred values were filed as active, the others as inactive; · = not tested or not shown. Most compounds without a hit are left out; they make up all but 2.2% or so of the library.

SMILES	OPRM1-OPRD1 ag	HTR2A ag	sPLA2-III inh	HTR5A inv ag	OPRM1-OPRD1 inv	HTR5A ag ctr	OPRM1 ag	m5-HT2A ag conf
COc1ccccc1NC(=O)c1ccccc1SCC(=O)N1CCCC1	·	14.5*	-0.5	·	·	·	-0.6	-3.5
Cc1cccc(C(=O)N[C@H]2CC[C@@]34CCCN3C(=O)CCC[C@H]4[C@H]2C)c1	·	·	2.0	·	·	·	·	·
CCn1c(Cc2cccs2)nnc1SCC(=O)Nc1ccc2c(c1)OCCO2	·	·	-2.7	·	·	·	·	·
Cc1cccc(C(=O)NC(=S)NNC(=O)c2ccccc2Cl)c1	-5.2	-1.3	10.3	9.0	26.2	9.5	·	·
Cc1cc(O)cc(=O)n1-c1cccc(C(F)(F)F)c1	·	·	8.6	·	·	·	·	·
Cc1ccc(/C(=N\S(=O)(=O)c2ccc(Br)cc2)Nc2ccccc2C)cc1	-1.7	14.6*	3.9	-20.0	9.1	7.5	-0.1	9.4
Cc1ccc(N(Cc2ccccc2)C(=O)c2ccc(C)c(S(=O)(=O)N3CCOCC3)c2)cc1	0.8	14.9*	7.3	11.9	-4.1	-3.3	-0.1	2.4
CCCCn1nnnc1C(c1cc2ccccc2o1)N1CCN(C(=O)OCC)CC1 (stereo not given)	·	16.9*	-9.3	·	·	·	-0.6	-4.6
CC(C)C[C@@H]1NC(=O)[C@H]2C[C@@]3(C)c4ccccc4N[C@H]3N2C1=O	·	·	5.9	·	·	·	·	·
O=C(OCc1cn(Cc2ccccc2F)nn1)N1CCCC1	·	·	1.4	·	·	·	·	·
CCN(CC)C(=O)CN1C(=O)C2CCCCN2C(=O)c2ccccc21 (stereo not given)	·	·	15.0	·	·	·	·	·
OC(c1cc(-c2ccc(Cl)cc2)nc2ccccc12)C1CCCCN1 (stereo not given)	6.2	-3.3	8.6	6.8	-27.6	-1.9	·	·
COc1ccc(-c2cnc3c(NC=O)cc(-c4ccc(S(C)(=O)=O)cc4)cn23)cc1OC	·	15.0*	-9.3	·	·	·	0.0	11.7
CSc1nnc(-c2cccc(NC(=S)NN)c2)o1	4.7	27.4*	-3.8	8.8	-32.3	10.3	-0.2	-3.7
Cc1cccc(NC(=O)CN(c2ccc(C(C)C)cc2)S(=O)(=O)c2c(C)nn(C)c2C)n1	-1.4	15.8*	-25.6	-14.4	7.5	5.1	-0.7	-2.5
CCCN1C(=O)C(=O)c2cc(C)ccc21	-3.6	-8.1	5.9	25.5	16.5	1.7	·	·
O=C(NCC(c1ccco1)N1CCN(c2ccccc2F)CC1)C1CCCCC1 (stereo not given)	0.6	16.9*	-1.0	2.9	-3.8	0.3	-0.3	48.3*
COc1ccc(S(=O)(=O)N2c3ccccc3NC(=O)CC2C)cc1 (stereo not given)	-1.8	19.0*	4.2	9.9	9.9	-1.3	-0.7	-3.5
Fc1ccc2nc3[nH]c4ccccc4c3nc2c1	2.8	22.4*	1.0	-11.1	-16.5	1.8	-0.3	-1.0
O=C(OCc1nnc(-c2ccc(Cl)cc2)o1)c1ccc(O)cc1	-1.9	-2.0	-26.5	-10.0	9.6	3.7	·	·
Cc1cc(N2CCNC[C@H]2C)ccc1N1C[C@@H](C)O[C@@H](C)C1	·	·	-2.1	·	·	·	·	·
O=C(NC1(C(F)(F)F)NC(=O)N(c2ccc(F)cc2)C1=O)c1cccs1 (stereo not given)	-1.5	18.2*	0.9	1.8	8.3	4.2	-0.4	-4.2
c1ccc(Oc2ncnc3ccccc23)cc1	-1.1	15.7*	16.2	-0.9	5.4	0.2	-0.5	-3.7
c1ccc2c(c1)ccc1nnc(-c3ccc4c(c3)OCO4)n12	-1.3	18.5*	0.5	-6.0	7.6	1.7	-0.5	0.1
COc1cc2oc(=O)cc(CN3CCN(c4ccc(Cl)c(Cl)c4)CC3)c2cc1Cl	·	25.1*	-2.7	·	·	·	-0.7	9.5
SMILES	OPRM1-OPRD1 ag	HTR2A ag	sPLA2-III inh	HTR5A inv ag	OPRM1-OPRD1 inv	HTR5A ag ctr	OPRM1 ag	m5-HT2A ag conf
CC(=O)c1ccc(C(=O)Nc2nnc(-c3ccc(Cl)cc3)o2)cc1	-0.7	23.6*	8.5	-2.4	4.2	0.8	-0.2	-1.9
COc1cc(/C=C/C(=O)c2ccc3c(c2)OCCO3)cc(Br)c1OCC(=O)N(C)C	-1.7	18.5*	-0.5	2.4	9.1	-0.9	-0.8	-5.8
COc1ccccc1NC(=O)Nc1nc(CC(=O)N2CCN(c3ccccc3F)CC2)cs1	4.6	14.7*	-13.7	-9.8	-30.2	2.0	-0.2	-0.1
COc1ccc(C=NNc2nc3ccccc3s2)cc1	2.1	-0.7	-11.3	0.3	-10.2	-0.1	·	·
CN1[C@@H](Cc2ccccc2)COc2cccc(N3CCSCC3)c2S1(=O)=O	·	·	3.4	·	·	·	·	·
CC(=O)OC(C(=O)Nc1nccs1)c1ccccc1 (stereo not given)	-1.8	16.1*	3.2	24.9	8.7	6.7	-0.5	-2.0
CCCC(=O)NC(c1ccccc1OC)c1ccc2cccnc2c1O (stereo not given)	-2.0	-3.3	·	6.0	9.5	-2.2	·	·
O=C(CN1CCc2ccccc21)NN1CC(=O)N(c2ccccc2)CC1=O	-1.2	18.9*	-17.6	-30.3	6.2	2.5	-0.6	-4.1
COc1ccc(CN2CCN(Cc3ccccc3F)CC2)c(OC)c1	-2.8	-1.5	15.6	-9.0	12.9	2.5	·	·
COC(=O)C[C@H]1CC[C@H]2[C@H](COc3ccc(NS(=O)(=O)c4cccc(F)c4)cc3C(=O)N2C)O1	·	·	1.0	·	·	·	·	·
COC(CNC(=O)c1ccc2c(c1)nc(C)n2-c1ccc(F)c(F)c1)OC	-1.6	15.0*	8.6	-20.4	8.9	-0.7	-0.8	-2.6
CN(CC(=O)Nc1ccccc1Br)C(=O)c1cc2c(s1)CCCCC2	2.7	17.1*	-1.3	-4.5	-13.4	-1.4	-0.3	0.4
CC(=O)Nc1ccc(S(=O)(=O)NCCC(=O)N2CCN(C(c3ccccc3)c3ccccc3)CC2)cc1	-2.7	15.9*	-29.1	0.4	14.6	6.7	-0.5	-4.7
CC(C)[C@H](NC(=O)c1ccc(Cl)c(Cl)c1)C(=O)N1CCC[C@H]1C(=O)NCCc1ccccc1Cl	·	·	-19.2	·	·	·	·	·
COCc1[nH]nc2c1C(c1ccc(C)cc1)NC2=O (stereo not given)	·	·	7.1	·	·	·	·	·
COc1cccc(/C=C2\CC3(OC(=O)c4ccccc4)CCCN2C3)c1 (stereo not given)	·	·	-4.6	·	·	·	·	·
